Experimental data: PubChem BioAssay
The source made the active and inactive calls.

Key:
[1] = system: Plasmodium falciparum Sir2 (PF13_0152, Sir2A); experiment: pfSir2 binders on small-molecule microarrays, primary screen, biochemical, small-molecule microarray, 635 nm fluorescence (AID 1098); details: small-molecule microarray binding, fluorescence 635 nm; higher = more signal;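 also: score merges spot fluorescence intensity with its signal-to-noise ratio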
[2] = small-molecule microarray binders of probe aDKK1, primary screen, biochemical, biotinylated probe, 635/667 nm fluorescence (AID 1099); details: higher = more signal;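 also: score merges 667nm spot fluorescence with signal to noise across triplicate slides; reference of the scale not given here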
[3] = small-molecule microarray binders of probe aCHRDL2, primary screen, biochemical, biotinylated probe, 635/667 nm fluorescence (AID 1100); details: higher = more signal
[4] = splicing luciferase reporter signal modulators, primary screen, spliceosome inhibition project, cell-based, HEK293, splice +/- reporter (AID 1101); details: luminescence, 24 h, higher = more signal, called active from +8 up or from −8 down;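 also: HEK293 cells carrying a splicing-competent luciferase reporter gene; test concentration not given here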
[5] = molecular target: Fibroblast growth factor 10 (Homo sapiens) (UniProt O15520); experiment: FGF10 binders on small-molecule microarrays, primary screen, biochemical, small-molecule microarray, 635 nm fluorescence (AID 1102); details: FGF10 binding, fluorescence 635 nm, higher = more signal
[6] = system: glycogen synthase kinase-3 (GSK3A per assay name; protocol says GSK3B); experiment: GSK3 binders on small-molecule microarrays, primary screen, biochemical, small-molecule microarray, 635 nm fluorescence, GSK3A (AID 1103); details: small-molecule microarray binding, fluorescence 635 nm; higher = more signal; also: the record names both GSK3A and GSK3B
[7] = molecular target: Epidermal growth factor receptor (Homo sapiens) (UniProt P00533); experiment: EGFR binders on small-molecule microarrays, primary screen, biochemical, small-molecule microarray, 635 nm fluorescence (AID 1104); details: EGFR binding, higher = more signal;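 also: score merges 667 nm emission intensity with spot signal to noise over triplicate slides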
[8] = molecular target: Follistatin-related protein 3 (Homo sapiens) (UniProt O95633); experiment: FSTL3 binders on small-molecule microarrays, primary screen, biochemical, small-molecule microarray, 635 nm fluorescence (AID 1105); details: FSTL3 binding, higher = more signal;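 also: score merges emission near 667 nm and signal to noise per printed spot across three slides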
[9] = molecular target: Dickkopf-related protein 1 (Homo sapiens) (UniProt O94907); experiment: DKK1 binders on small-molecule microarrays, primary screen, biochemical, small-molecule microarray, 635 nm fluorescence scan (AID 1106); details: DKK1 binding, higher = more signal;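 also: score merges emission near 667 nm with signal to noise over three replicate slides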
[10] = system: Inhibin beta A chain (activin A); experiment: INHBA (activin A) binders on microarrays, primary screen, biochemical, small-molecule microarray, 635 nm fluorescence scan (AID 1107); details: small-molecule microarray binding, higher = more signal;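 also: mouse activin A protein probed at 4.33 µg/mL on printed slides; score merges bound-protein fluorescence near 667 nm with spot signal-to-noise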

Sequence of Follistatin-related protein 3 (Homo sapiens) (O95633 whole entry, looked up): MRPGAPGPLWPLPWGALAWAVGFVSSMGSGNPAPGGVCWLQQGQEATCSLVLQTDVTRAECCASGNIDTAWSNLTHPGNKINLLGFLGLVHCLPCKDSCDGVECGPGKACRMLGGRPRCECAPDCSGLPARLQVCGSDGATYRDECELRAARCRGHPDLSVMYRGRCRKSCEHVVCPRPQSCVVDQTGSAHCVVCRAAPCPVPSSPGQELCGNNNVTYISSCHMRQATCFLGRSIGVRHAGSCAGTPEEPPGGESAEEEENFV
Sequence of Fibroblast growth factor 10 (Homo sapiens) (O15520 whole entry, looked up): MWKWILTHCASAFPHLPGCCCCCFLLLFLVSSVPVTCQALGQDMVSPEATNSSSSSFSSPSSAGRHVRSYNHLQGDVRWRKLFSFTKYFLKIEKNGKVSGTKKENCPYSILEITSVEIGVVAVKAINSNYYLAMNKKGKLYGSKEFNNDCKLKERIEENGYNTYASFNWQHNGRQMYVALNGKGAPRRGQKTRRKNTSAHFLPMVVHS
Sequence of Dickkopf-related protein 1 (Homo sapiens) (O94907 whole entry, looked up): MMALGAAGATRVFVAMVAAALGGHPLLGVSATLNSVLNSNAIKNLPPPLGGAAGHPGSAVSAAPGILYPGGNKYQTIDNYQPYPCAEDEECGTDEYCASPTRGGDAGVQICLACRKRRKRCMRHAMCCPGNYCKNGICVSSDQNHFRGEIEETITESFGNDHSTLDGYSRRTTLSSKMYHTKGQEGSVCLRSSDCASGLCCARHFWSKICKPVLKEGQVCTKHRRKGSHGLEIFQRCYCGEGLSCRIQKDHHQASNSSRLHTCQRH
Sequence of Epidermal growth factor receptor (Homo sapiens) (P00533 whole entry, looked up): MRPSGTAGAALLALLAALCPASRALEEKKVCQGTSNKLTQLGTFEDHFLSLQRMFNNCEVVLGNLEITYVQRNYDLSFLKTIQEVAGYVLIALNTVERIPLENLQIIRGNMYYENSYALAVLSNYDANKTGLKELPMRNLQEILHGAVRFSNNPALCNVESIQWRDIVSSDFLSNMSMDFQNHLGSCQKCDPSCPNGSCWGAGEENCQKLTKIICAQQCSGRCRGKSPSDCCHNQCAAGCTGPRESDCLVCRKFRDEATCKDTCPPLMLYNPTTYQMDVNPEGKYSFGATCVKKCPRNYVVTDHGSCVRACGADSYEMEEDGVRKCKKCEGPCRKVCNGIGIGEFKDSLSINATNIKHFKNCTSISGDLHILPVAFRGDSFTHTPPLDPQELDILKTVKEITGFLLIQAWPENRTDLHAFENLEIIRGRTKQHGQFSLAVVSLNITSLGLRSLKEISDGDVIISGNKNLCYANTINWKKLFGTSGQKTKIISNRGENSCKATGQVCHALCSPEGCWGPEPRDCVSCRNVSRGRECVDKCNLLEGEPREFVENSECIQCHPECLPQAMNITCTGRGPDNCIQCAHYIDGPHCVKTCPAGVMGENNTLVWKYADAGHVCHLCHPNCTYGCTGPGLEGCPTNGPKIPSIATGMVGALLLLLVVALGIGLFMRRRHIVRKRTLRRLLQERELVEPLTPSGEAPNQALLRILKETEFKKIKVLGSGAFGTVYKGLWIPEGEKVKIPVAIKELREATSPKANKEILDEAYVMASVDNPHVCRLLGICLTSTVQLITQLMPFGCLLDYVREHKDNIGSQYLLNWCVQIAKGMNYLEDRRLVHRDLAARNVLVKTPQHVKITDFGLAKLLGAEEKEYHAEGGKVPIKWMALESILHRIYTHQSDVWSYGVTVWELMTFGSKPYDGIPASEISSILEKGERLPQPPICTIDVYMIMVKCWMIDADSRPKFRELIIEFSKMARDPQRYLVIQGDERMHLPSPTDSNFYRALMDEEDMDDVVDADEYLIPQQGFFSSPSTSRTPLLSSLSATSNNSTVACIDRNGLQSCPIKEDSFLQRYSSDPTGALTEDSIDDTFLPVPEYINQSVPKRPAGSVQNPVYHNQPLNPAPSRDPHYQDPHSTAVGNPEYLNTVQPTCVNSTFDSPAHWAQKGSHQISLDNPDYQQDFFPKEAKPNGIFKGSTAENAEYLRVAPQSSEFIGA

Structure (SMILES) | composite z-score [1] | composite z-score [2] | composite z-score [3] | z-score [4] | composite z-score [5] | composite z-score [6] | composite z-score [7] | composite z-score [8] | composite z-score [9] | composite z-score [10]
NC(=O)NCC#Cc1ccc2c(c1)[C@]1(C(=O)N2)[C@H](c2ccc(OCCO)cc2)N2[C@H](c3ccccc3)[C@H](c3ccccc3)OC(=O)[C@H]2[C@@H]1C(=O)N1CCCCCCC1 | 1.72 | 2.51 | 1.17 | 0.238 (inactive) | 1.5 | 1.27 | 1.71 | 1.64 | 2.25 | 1.5
O=C1C[C@@](C(=O)NCc2ccccc2)(c2ccc([N+](=O)[O-])cc2)[C@@H](c2ccc(CO)cc2I)N1C1CCCCC1 | 0.838 | 1.78 | 0.652 | -0.551 (inactive) | 0.7 | 1.16 | 0.768 | 1.33 | 0.876 | 0.654
COCC(=C=CC[C@@H](O)c1ccccc1OCCO)C[C@@H](O)COCc1ccccc1 | 0.72 | 0.724 | 0.167 | -1.48 (inactive) | 1.21 | 0.732 | -1.19 | -0.268 | -0.466 | 1.24
CC(=O)NCCCC[C@@H]1NC(=O)[C@H]2C[C@@H](C(=O)NCCCCCN)[C@@H](c3cccc(OCCO)c3)N2C1=O | 0.878 | -0.0159 | 0.366 | -1.77 (inactive) | 0.757 | 0.4 | 0.103 | 0.0957 | 0.142 | 0.602
C=CC[C@]1(C(=O)N(C)C)N=C(c2ccc(OCCCO)cc2)O[C@H]1c1ccccc1 | 1.05 | 0.135 | 0.953 | -1.04 (inactive) | 1.21 | 0.254 | -0.489 | 0.479 | -0.228 | 0.832
COC(=O)C(CC#Cc1ccc2c(c1)[C@]1(C(=O)N2)[C@H](c2ccc(O)cc2)N2[C@H](c3ccccc3)[C@H](c3ccccc3)OC(=O)[C@H]2[C@@H]1C(=O)O)C(=O)OC | 1.26 | -0.114 | 0.374 | -0.226 (inactive) | 0.159 | -0.375 | -0.297 | 0.528 | -0.217 | 0.201
C=CCOC(=O)[C@@H]1[C@H]2C(=O)O[C@H](c3ccccc3)[C@H](c3ccccc3)N2[C@H](c2ccc(OCCOC(=O)[C@@H]3C[C@@H]4C(=O)N5CCC[C@H]5C(=O)N4[C@@H]3c3cccc(OCCO)c3)cc2)[C@@]12C(=O)Nc1ccc(I)cc12 | 1.04 | -0.297 | -0.121 | -0.64 (inactive) | 1.18 | 1.12 | 0.754 | 1.11 | 1.1 | 0.607
COc1ccc([Si](C)(C)[C@@H]2[C@@H](CCO)O[C@]3(C(=O)N(Cc4cccc(N5C(=O)COc6ccccc65)c4)c4ccccc43)[C@H]2C)cc1 | 1.35 | 0.0985 | 0.298 | -1.54 (inactive) | 0.247 | -0.233 | -0.0851 | -0.225 | -0.466 | -0.496
COC(=O)[C@@]1(Cc2ccc(OC)cc2)[C@H]2c3cc(C(=O)N4CCCC4)n(Cc4ccc(C)o4)c3C[C@H]2CN1C(=O)c1ccccc1 | 1.34 | 0.839 | 0.751 | -0.293 (inactive) | 1.24 | 1.09 | 0.232 | 1.32 | -0.0427 | 1.19
COc1ccc(C#Cc2ccc3c(c2)[C@]2(C(=O)N3)[C@H](C(=O)O)[C@H]3C(=O)O[C@H](c4ccccc4)[C@H](c4ccccc4)N3[C@@H]2c2ccc(OCCO)cc2)cc1 | 1.48 | 0.192 | 0.296 | -0.825 (inactive) | 0.929 | 0.984 | 0.45 | 0.486 | 0.195 | -0.159
CCOC(=O)C[C@H]1[C@H](OC(=O)Cc2ccc3c(c2)OCO3)[C@@H](NC(=O)c2ccccc2)c2cc(OCCCO)ccc2N1C(=O)c1ccccc1 | -0.0111 | -0.0126 | -0.0843 | -0.299 (inactive) | 0.603 | 0.505 | 0.437 | 0.371 | 0.276 | 0.524
C[N+](C)(C)CCCCNC(=O)[C@H]1C[C@H]2C(=O)NCC(=O)N2[C@H]1c1ccc(O)cc1 | 1.29 | 0.0645 | -0.31 | -1.01 (inactive) | 1.42 | 1.35 | 1.12 | 1.44 | 1.47 | 0.952
CN(C)C(=O)[C@@]1(Cc2ccccc2N=[N+]=[N-])N=C(c2ccc(OCCCO)cc2)O[C@H]1c1ccccc1N=[N+]=[N-] | 0.974 | 1.19 | 0.7 | -0.167 (inactive) | 0.817 | 1.29 | 0.284 | 0.347 | 0.0393 | 1.28
O=C1O[C@@H](c2ccccc2)[C@@H](c2ccccc2)N2[C@@H](c3ccc(O)cc3)[C@]3(C(=O)Nc4ccc(C#CC5(O)CCCCCC5)cc43)[C@@H](C(=O)N3CCN(c4ncccn4)CC3)[C@H]12 | 0.479 | -0.125 | -0.127 | -0.453 (inactive) | 0.74 | 0.709 | -0.0042 | 0.639 | 0.226 | -0.293
CC(C)CN1C(=O)[C@@]2(Cc3ccccc31)c1ccccc1C(=O)N(Cc1ccccc1)[C@H]2c1ccc(CO)cc1 | -0.743 | 0.236 | 0.514 | -0.489 (inactive) | -0.701 | -0.776 | -0.636 | 0.554 | -0.952 | -0.298
CCCNC(=O)[C@@H]1c2ccccc2C(=O)N(CC23CC4CC(CC(C4)C2)C3)[C@H]1c1ccc(CO)cc1 | 1.6 | 0.831 | 0.718 | -0.254 (inactive) | 1.12 | 1.15 | 0.457 | 1.23 | 1.11 | 0.425

Structure (SMILES) | composite z-score [1] | composite z-score [2] | composite z-score [3] | z-score [4] | composite z-score [5] | composite z-score [6] | composite z-score [7] | composite z-score [8] | composite z-score [9] | composite z-score [10]
CC(=O)NCCCC[C@@H]1NC(=O)[C@@H]2C[C@H](C(=O)NCCCC[N+](C)(C)C)[C@H](c3cccc(OCCO)c3)N2C1=O | 1.08 | -0.11 | 0.275 | 0.677 (inactive) | 0.766 | -0.57 | -0.734 | 1.02 | 0.232 | -0.146
CC(C)C[C@@H]1NC(=O)[C@@H]2C[C@H](C(=O)NCc3ccc(F)cc3)[C@H](c3ccc(O)cc3)N2C1=O | 1.03 | 0.0289 | -0.0756 | -0.295 (inactive) | 0.807 | 0.819 | 0.116 | 0.111 | 0.284 | -0.445
C=CC[C@@]1(C(=O)NCC(O)CO)N=C(c2ccc(OCCCO)cc2)O[C@@H]1c1ccccc1 (stereo not given in full) | 1.46 | 1.24 | 1.34 | -0.195 (inactive) | 1.47 | 0.0168 | -0.829 | -0.29 | -0.135 | 0.505
CC(C)CNC(=O)[C@@]1(C)c2ccccc2C(=O)N(Cc2ccccc2)[C@H]1c1ccc(CO)cc1 | 0.651 | 0.569 | 1.19 | 0.622 (inactive) | -1.21 | -1.01 | -1.56 | -2.11 | -1.88 | -1.02
CCN(CC)c1ccc(N2CC=CC34O[C@@H]5/C=C\CCCOC(=O)C5[C@H]3C(=O)N(CCCCCO)[C@@H]4C2=O)cc1 (stereo not given in full) | 0.643 | 0.123 | 0.397 | 0.643 (inactive) | -1.47 | -1.4 | -0.983 | -1.42 | -1.01 | -0.399
CN(C)CCCCNC(=O)[C@H]1C[C@H]2C(=O)N[C@@H](CCCC[N+](C)(C)C)C(=O)N2[C@H]1c1cccc(OCCO)c1 | 1.57 | -0.124 | 0.15 | -0.698 (inactive) | 0.217 | 0.571 | 0.126 | 0.738 | 0.797 | 0.877
O=C1O[C@H](c2ccccc2)[C@H](c2ccccc2)N2[C@H]1[C@@H](C(=O)N1CCN(c3ncccn3)CC1)[C@]1(C(=O)Nc3ccc(C#CCCO)cc31)[C@H]2c1ccccc1OCCO | 1.24 | 0.0649 | 0.447 | 0.105 (inactive) | 1.15 | 1.11 | 0.282 | 0.501 | 0.525 | -0.14
CC1CC/C=C\[C@H]2OC34C=CCN(Cc5ccccc5)C(=O)[C@H]3N(CCO)C(=O)[C@@H]4C2C(=O)O1 (stereo not given in full) | 1.59 | -0.0038 | 0.681 | 0.229 (inactive) | 0.237 | -0.252 | -1.11 | -1.07 | -0.798 | 1.23
C=CCC(OC(C)=O)[C@@H]1[C@@H](N(Cc2ccc(-c3ccccc3)cc2)C(=O)c2cccc3ccccc23)c2cc(OCCCO)ccc2N1C(=O)c1ccc2ccccc2n1 (stereo not given in full) | -0.0429 | 0.0158 | 0.308 | -0.379 (inactive) | -0.142 | 0.124 | 0.0271 | -0.0464 | -0.196 | 1.24
CN1C(=O)C2C=CC(C(O)C3CCCCC3)N(N(c3ccccc3)c3ccccc3)C2C1=O (stereo not given) | -0.941 | 0.993 | 0.895 | 1.12 (inactive) | 0.189 | -1.14 | -1.34 | -1.14 | -1.28 | 1.48
[N-]=[N+]=NCc1ccccc1[C@H]1OC(c2ccc(OCCCO)cc2)=N[C@@]1(Cc1ccccc1)C(N)=O | 1.51 | 1.19 | 0.947 | -0.312 (inactive) | 0.923 | 0.644 | -0.43 | 0.546 | -0.952 | 0.669
CCN(CC)c1ccc(N2CC=CC34O[C@@H]5/C=C\CCCOC(=O)C5[C@H]3C(=O)N(CCCCCCO)[C@@H]4C2=O)cc1 (stereo not given in full) | 1.96 | -0.202 | 0.733 | -1.13 (inactive) | -0.983 | -0.521 | -1.4 | -0.76 | -1.82 | 0.751
O=C(O)[C@]1(CCS(=O)(=O)c2ccccc2)N=C(c2ccc(OCCCO)cc2)O[C@@H]1c1ccccc1 | 0.74 | 1.21 | 1.04 | 0.149 (inactive) | 0.216 | 0.439 | -0.422 | -0.564 | -0.402 | 0.849
OCc1ccc(-c2cc[n+](Cc3cccc(OC(F)(F)F)c3)cc2)cc1 | 0.802 | 0.44 | 0.854 | 1.36 (inactive) | 0.981 | 0.869 | 1.33 | 1.48 | 1.56 | 1.93
CC(C)N1CC=CC23O[C@@H]4C=CCOC(=O)[C@@H]4[C@H]2C(=O)N(CCCCCCO)[C@@H]3C1=O (stereo not given in full) | 1.99 | -0.284 | 0.143 | -0.594 (inactive) | 0.636 | -0.826 | -0.997 | -0.483 | -0.959 | 0.741
CCCC=C(CCC)[C@@H](NS(=O)(=O)CC)c1ccccc1 | 0.903 | 0.303 | 0.726 | -3.42 (inactive) | 0.601 | 1.12 | 0.167 | 0.388 | -0.328 | 0.147
